This is an account of results in PMC7862700, “An all-to-all approach to the identification of sequence-specific readers for epigenetic DNA modifications on cytosine”.

Common to all, as to test: DAPPL (digital affinity profiling via proximity ligation, sequencing); 10 mM Tris-HCl pH 7.5, 50 mM NaCl, 1 mM DTT, 4% glycerol, room temperature, 30 min; GST-TFs on glutathione beads, 16-mer random dsDNA library, 0.1% formaldehyde crosslink after washing; high values mean tight binding
One assay addresses T1, FLI1 (Homo sapiens, UniProt Q01543 1-452).
T1 sequence: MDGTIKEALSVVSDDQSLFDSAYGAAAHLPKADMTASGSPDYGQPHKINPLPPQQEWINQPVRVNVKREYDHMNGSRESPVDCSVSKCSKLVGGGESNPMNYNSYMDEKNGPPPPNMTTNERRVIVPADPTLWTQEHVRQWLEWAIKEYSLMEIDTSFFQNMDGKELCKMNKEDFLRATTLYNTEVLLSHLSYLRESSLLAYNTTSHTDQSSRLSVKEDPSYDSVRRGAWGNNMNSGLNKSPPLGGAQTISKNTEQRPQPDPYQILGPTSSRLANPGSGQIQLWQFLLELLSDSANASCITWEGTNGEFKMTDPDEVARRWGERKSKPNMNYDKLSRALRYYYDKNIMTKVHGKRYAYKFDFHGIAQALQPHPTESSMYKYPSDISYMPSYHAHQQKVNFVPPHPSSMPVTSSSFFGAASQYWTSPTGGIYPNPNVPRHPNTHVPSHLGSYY
The following applies: protein: recombinant; tags: N-terminal GST; dsDNA, one strand shown. In a few lines:
(§1)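 Pools were built from human transcription factors expressed in yeast as GST fusions, captured on glutathione beads and DNA-barcoded, along with a tag-only sample. Incubation with 200 nmole of a 16-mer random double-stranded DNA library lasted 30 min at room temperature in Tris/NaCl/DTT/glycerol buffer, and was followed by washing, 0.1% formaldehyde crosslinking, proximity ligation, PCR amplification and Illumina NextSeq500 sequencing. Binding signal is the quotient of each hexamer's read frequency for a factor and its frequency for the tag-only sample.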

The next assay deals with T2, ELK1 (Homo sapiens, UniProt P19419 1-428).
T2 sequence: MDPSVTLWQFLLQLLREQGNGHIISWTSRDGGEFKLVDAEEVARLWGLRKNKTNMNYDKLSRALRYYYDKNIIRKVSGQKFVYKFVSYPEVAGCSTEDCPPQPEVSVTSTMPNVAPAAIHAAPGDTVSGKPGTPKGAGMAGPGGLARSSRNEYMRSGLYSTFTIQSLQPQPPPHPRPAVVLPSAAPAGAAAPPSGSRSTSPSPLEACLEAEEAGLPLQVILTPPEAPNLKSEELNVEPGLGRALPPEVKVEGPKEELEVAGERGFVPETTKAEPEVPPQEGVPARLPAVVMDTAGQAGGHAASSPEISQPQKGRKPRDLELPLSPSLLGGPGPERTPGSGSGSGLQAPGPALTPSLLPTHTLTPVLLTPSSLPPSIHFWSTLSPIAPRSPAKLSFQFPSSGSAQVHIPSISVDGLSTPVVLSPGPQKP
The conditions noted are these: protein: recombinant; tags: N-terminal GST; dsDNA, one strand shown. In a few lines: as §1

The target of another assay is T3, GABPA (Homo sapiens, UniProt Q06546 1-454).
T3 sequence: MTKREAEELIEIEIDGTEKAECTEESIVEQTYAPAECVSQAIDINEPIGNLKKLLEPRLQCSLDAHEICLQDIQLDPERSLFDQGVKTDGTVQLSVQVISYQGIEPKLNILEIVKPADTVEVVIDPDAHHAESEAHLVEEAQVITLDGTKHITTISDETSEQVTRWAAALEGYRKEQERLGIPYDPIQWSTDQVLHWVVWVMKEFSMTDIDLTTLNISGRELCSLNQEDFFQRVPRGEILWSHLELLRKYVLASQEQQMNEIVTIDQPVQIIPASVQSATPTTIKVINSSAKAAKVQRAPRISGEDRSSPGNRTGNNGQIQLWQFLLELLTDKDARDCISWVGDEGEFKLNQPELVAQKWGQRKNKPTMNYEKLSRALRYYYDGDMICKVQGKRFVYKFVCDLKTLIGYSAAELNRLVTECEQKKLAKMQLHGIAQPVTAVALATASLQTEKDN
The following applies: protein: recombinant; tags: N-terminal GST; dsDNA, one strand shown. The essentials:
as §1

The next assay concerns the target T4, ERG (Homo sapiens, UniProt P11308 1-479).
T4 sequence: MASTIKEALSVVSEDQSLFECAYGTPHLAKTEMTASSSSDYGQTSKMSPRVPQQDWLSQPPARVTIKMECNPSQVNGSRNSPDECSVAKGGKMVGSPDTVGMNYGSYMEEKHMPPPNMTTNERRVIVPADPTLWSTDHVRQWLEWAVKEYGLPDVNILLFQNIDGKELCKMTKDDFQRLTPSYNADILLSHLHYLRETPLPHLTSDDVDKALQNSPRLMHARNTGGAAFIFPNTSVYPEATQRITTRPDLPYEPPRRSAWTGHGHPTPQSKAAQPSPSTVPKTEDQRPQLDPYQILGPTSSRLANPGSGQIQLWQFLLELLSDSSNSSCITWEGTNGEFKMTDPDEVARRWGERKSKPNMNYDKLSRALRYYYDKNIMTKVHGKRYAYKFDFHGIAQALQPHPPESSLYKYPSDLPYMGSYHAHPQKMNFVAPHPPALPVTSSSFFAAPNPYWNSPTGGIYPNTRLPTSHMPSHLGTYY
The conditions noted are these: protein: recombinant; tags: N-terminal GST; dsDNA, one strand shown. The essentials: as §1

For a further assay, the target named is ELF1 (Homo sapiens, UniProt P32519 1-619). The following applies: protein: recombinant; tags: N-terminal GST; dsDNA, one strand shown. In a few lines:
as §1

Another assay deals with T5, EHF (Homo sapiens, UniProt Q9NZC4 1-300).
T5 sequence: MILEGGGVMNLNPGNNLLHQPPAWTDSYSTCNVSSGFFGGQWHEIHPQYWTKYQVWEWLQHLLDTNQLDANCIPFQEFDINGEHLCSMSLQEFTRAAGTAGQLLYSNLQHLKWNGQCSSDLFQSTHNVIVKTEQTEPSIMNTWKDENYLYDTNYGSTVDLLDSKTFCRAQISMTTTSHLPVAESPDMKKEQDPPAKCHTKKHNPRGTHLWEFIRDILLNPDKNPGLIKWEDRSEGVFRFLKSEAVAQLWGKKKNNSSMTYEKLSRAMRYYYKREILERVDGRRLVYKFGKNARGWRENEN
The conditions noted are these: protein: recombinant; tags: N-terminal GST; dsDNA, one strand shown. The essentials:
as §1

The next assay concerns the target SPI1 (Homo sapiens, UniProt P17947 1-270). The following applies: protein: recombinant; tags: N-terminal GST; dsDNA, one strand shown. In a few lines: as §1
The target in another assay is SPIB (Homo sapiens, UniProt Q01892 1-262). The following applies: protein: recombinant; tags: N-terminal GST; dsDNA, one strand shown. The essentials: as §1
Another assay concerns the target T6, FEV (Homo sapiens, UniProt Q99581 1-238).
T6 sequence: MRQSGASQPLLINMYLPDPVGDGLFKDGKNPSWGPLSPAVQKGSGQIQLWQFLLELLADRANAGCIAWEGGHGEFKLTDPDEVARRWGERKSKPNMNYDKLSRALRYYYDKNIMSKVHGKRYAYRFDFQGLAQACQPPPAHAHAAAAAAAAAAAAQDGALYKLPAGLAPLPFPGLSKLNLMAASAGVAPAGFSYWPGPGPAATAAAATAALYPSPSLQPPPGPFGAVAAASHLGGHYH
The following applies: protein: recombinant; tags: N-terminal GST; dsDNA, one strand shown. The essentials: as §1

Another assay deals with ETV5 (Homo sapiens, UniProt P41161 1-510). The conditions noted are these: protein: recombinant; tags: N-terminal GST; dsDNA, one strand shown. In a few lines:
as §1

In a further assay the target is HSF1 (Homo sapiens, UniProt Q00613 1-529). The conditions noted are these: protein: recombinant; tags: N-terminal GST; chain copies: 3; dsDNA, one strand shown. The essentials: as §1
In another assay the target is T7, SPIC (Homo sapiens, UniProt Q8N5J4 1-248).
T7 sequence: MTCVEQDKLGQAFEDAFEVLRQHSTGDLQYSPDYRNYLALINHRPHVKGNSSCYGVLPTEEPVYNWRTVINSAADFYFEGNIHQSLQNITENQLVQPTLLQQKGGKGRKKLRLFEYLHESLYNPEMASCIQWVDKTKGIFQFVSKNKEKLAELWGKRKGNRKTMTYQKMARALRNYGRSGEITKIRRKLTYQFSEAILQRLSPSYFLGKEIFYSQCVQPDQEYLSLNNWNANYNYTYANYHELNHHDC
The following applies: protein: recombinant; tags: N-terminal GST; dsDNA, one strand shown. In a few lines:
as §1

Another assay concerns the target ELF4 (Homo sapiens, UniProt Q99607 1-663). The following applies: protein: recombinant; tags: N-terminal GST; dsDNA, one strand shown. In a few lines:
as §1

The target of a further assay is T8, ELK4 (Homo sapiens, UniProt P28324-2 1-405).
T8 sequence: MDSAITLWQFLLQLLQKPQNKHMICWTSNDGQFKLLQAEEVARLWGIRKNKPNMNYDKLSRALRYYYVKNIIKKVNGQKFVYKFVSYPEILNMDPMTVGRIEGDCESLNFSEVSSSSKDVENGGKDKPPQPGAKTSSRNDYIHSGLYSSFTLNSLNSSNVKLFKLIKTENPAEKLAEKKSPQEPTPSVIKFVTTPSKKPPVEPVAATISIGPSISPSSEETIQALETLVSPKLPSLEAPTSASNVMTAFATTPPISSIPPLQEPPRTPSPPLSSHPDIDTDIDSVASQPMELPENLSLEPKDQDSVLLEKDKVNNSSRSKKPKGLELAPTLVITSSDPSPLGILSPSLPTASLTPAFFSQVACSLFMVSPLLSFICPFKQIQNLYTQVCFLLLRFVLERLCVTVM
The conditions noted are these: protein: recombinant; tags: N-terminal GST; dsDNA, one strand shown. In a few lines: as §1

The next assay concerns the target T9, ETV2 (Homo sapiens, UniProt O00321 1-342).
T9 sequence: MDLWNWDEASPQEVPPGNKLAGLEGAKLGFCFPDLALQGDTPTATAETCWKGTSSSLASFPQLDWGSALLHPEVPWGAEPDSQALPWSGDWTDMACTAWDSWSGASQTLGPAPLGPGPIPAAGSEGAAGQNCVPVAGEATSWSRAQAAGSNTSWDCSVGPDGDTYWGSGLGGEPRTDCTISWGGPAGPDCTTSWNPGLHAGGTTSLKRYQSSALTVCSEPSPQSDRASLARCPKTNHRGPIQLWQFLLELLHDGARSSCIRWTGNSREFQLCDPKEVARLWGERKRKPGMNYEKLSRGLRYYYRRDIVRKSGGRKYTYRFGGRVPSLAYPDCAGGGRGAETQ
The conditions noted are these: protein: recombinant; tags: N-terminal GST; dsDNA, one strand shown. The essentials: as §1

The next assay deals with T10, ELF3 (Homo sapiens, UniProt P78545 1-371).
T10 sequence: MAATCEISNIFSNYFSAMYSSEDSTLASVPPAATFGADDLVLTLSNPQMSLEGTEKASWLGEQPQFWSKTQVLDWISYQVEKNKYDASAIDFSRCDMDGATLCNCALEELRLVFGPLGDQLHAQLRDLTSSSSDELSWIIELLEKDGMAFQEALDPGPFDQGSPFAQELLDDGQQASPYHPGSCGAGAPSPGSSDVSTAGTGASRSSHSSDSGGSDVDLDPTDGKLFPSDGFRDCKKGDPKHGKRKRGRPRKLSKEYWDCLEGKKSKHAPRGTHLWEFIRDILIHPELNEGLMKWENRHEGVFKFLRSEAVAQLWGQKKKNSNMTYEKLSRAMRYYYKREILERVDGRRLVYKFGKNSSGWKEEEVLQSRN
The following applies: protein: recombinant; tags: N-terminal GST; dsDNA, one strand shown. In a few lines: as §1

The next assay has as its target ETV1 (Homo sapiens, UniProt P50549 1-477). The conditions noted are these: protein: recombinant; tags: N-terminal GST; dsDNA, one strand shown. The essentials: as §1

Chain of ELF1 (P32519 whole entry): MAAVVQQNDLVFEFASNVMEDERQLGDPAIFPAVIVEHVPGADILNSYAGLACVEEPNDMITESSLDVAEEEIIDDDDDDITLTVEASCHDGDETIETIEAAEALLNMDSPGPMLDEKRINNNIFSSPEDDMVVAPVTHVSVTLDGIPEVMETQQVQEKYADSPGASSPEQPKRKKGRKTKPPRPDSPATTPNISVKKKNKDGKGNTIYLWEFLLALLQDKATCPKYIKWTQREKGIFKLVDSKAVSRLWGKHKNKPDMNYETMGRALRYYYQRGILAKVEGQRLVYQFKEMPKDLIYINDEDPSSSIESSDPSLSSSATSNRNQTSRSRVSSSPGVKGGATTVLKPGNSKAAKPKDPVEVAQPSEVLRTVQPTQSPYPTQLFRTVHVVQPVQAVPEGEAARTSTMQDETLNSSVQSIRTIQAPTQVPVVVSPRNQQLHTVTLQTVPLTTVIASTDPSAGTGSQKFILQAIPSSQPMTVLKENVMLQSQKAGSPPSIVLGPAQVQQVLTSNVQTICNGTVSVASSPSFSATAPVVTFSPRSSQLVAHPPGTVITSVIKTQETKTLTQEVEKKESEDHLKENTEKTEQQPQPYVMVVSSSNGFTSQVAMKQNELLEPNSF
Chain of SPIB (Q01892 whole entry): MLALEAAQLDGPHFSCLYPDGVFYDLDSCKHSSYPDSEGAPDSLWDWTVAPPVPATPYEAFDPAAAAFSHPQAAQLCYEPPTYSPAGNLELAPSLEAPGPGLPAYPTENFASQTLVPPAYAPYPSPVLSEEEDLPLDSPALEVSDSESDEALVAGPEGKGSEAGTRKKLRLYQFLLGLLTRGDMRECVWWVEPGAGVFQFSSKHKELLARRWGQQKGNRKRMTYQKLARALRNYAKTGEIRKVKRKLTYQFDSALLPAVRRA
Chain of ELF4 (Q99607 whole entry): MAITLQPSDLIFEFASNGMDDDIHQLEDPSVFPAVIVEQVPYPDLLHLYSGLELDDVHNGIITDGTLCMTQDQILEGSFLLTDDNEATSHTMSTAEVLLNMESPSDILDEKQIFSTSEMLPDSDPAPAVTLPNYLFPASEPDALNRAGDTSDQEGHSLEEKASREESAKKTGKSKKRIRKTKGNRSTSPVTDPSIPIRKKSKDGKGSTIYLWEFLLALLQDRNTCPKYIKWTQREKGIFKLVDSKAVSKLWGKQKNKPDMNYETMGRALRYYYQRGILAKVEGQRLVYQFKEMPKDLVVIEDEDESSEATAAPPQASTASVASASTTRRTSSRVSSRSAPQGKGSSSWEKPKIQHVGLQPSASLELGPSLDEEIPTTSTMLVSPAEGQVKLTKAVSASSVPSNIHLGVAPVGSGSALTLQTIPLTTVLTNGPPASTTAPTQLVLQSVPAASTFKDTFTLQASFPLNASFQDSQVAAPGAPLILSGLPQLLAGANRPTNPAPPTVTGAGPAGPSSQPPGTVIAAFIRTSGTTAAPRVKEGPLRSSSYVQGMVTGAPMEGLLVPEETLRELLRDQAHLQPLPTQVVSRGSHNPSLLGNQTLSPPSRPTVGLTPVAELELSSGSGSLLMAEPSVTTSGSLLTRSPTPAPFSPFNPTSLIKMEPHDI
Chain of ETV5 (P41161 whole entry): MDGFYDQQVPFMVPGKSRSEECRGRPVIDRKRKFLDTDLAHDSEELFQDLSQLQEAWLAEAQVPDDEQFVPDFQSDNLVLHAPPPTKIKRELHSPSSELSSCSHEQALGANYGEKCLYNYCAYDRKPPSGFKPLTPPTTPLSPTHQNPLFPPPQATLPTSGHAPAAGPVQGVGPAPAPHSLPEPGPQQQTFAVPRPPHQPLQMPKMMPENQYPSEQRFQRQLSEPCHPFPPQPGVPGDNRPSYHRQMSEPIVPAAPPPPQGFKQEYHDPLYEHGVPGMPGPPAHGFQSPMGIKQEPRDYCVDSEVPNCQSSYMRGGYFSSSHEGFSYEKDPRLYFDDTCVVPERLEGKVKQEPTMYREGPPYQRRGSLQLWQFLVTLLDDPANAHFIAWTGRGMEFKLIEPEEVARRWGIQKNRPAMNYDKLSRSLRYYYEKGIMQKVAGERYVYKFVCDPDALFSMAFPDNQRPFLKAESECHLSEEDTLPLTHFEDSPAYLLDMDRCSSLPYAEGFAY
Chain of HSF1 (Q00613 whole entry): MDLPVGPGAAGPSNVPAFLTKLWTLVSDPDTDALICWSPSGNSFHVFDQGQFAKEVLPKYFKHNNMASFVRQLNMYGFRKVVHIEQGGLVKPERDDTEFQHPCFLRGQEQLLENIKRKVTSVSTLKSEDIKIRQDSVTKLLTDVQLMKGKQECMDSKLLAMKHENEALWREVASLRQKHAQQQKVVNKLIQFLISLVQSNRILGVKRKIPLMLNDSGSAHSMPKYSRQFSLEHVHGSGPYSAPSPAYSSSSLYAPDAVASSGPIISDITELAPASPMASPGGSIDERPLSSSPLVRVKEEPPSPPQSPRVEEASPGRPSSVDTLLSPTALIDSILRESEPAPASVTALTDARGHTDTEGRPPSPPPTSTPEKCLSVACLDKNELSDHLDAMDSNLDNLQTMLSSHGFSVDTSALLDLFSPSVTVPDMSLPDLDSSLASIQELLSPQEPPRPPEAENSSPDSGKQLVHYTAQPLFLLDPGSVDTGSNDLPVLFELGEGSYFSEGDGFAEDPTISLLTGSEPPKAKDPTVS
Chain of ETV1 (P50549 whole entry): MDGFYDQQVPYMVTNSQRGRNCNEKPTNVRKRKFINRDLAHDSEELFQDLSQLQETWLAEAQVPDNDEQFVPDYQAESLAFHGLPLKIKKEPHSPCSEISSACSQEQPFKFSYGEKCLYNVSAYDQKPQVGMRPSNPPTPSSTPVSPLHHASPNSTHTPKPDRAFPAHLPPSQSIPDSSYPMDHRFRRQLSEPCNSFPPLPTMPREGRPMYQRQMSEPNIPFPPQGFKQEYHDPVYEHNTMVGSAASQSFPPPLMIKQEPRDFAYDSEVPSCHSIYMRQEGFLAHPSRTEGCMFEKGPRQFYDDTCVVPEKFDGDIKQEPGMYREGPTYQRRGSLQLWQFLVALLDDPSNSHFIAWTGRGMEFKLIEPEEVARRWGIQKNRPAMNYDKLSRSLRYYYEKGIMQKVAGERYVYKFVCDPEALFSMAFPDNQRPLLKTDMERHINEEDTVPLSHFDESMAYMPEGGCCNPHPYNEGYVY

Consider ACCTCG, for which the binding signal with FLI1 is 1 fold enrichment (6-mer frequency, TF over GST control); with ELK1, 1.18 fold enrichment (6-mer frequency, TF over GST control); in the assay with GABPA it was 1.24 fold enrichment (6-mer frequency, TF over GST control); in the assay with ERG, 1.15 fold enrichment (6-mer frequency, TF over GST control); with ELF1 it was 1.11 fold enrichment (6-mer frequency, TF over GST control); with EHF it was 1.16 fold enrichment (6-mer frequency, TF over GST control). Also, the binding signal was 1.14 fold enrichment (6-mer frequency, TF over GST control) with SPI1; 1.19 fold enrichment (6-mer frequency, TF over GST control) with SPIB; 1.05 fold enrichment (6-mer frequency, TF over GST control) with FEV; 1.11 fold enrichment (6-mer frequency, TF over GST control) with ETV5; 1.14 fold enrichment (6-mer frequency, TF over GST control) with HSF1; 1.17 fold enrichment (6-mer frequency, TF over GST control) in the assay with SPIC. For the same sequence, the binding signal in the assay with ELF4 was 1.18 fold enrichment (6-mer frequency, TF over GST control); in the assay with ELK4 it was 1.35 fold enrichment (6-mer frequency, TF over GST control); with ETV2, 1.28 fold enrichment (6-mer frequency, TF over GST control); with ELF3, 1.23 fold enrichment (6-mer frequency, TF over GST control); in the assay with ETV1, 1.15 fold enrichment (6-mer frequency, TF over GST control).
